Peg3 imprint: qHTS Assay for Compounds that Induce Erasure of Genomic Imprints; mouse ES Peg3-LacZ reporter, beta-gal luminescence, 40 h; Potency, µM (highest dose often 60.7 µM), for the others: at the top dose activity change, positive = activation, actives largely listed as activators; actives 0.02% (n = 110,000)
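Readout: BetaGlo luminescence (5 min, room temp) for LacZ from the normally silent maternal Peg3 allele in female Peg3LacZ-Neo ES cells. Cells 300/well, 40 h, 37C, 5% CO2. Data normalized per plate to negative controls.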
p53ts 39C tox: qHTS Screen for Compounds that Selectively Target Cancer Cells with p53 Mutations: Cytotoxicity of p53ts Cells at the Nonpermissive Temperature; H1299-p53A138V viability at 39C, ATP luminescence, 24 h; Potency, µM (titrated, usually from 46.1 µM), inactives show at the highest dose activity change, negative = cell killing, hits mostly cytotoxic; actives 1.5% (n = 130,000); note: % is set by controls: 0 for no effect and ±100 for the full control effect; nearly all actives have a fitted effect of over 55% in size
IkB signaling: IkB Signaling; ABC-DLBCL IkBa-CBG/CBR dual luciferase ratio, 4 h; response scale: scaled: untreated 0%, proteasome inhibitor 100%; Potency, µM (highest dose often 57.1 µM), inactives show at the top dose IkBa stabilization activation; actives 0.04% (n = 110,000); active = well fitted curve in the direction sought with a large enough effect in the signal ratio, not every such curve was filed as active; inconclusive = small, poorly fitted or top-dose-only effect, or a change in a side signal; the % refers to the signal ratio;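 note: the direction sought is a rising ratio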
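Curves were fitted separately to fusion (green), unfused (red) and ratio luminescence, then classed by r2, magnitude and activity. Cells: OCI-Ly3, 4 h compound plus doxycycline at 37C; 10 uM MG-132 defined full response.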
p53ts 32C kill: qHTS Screen for Compounds that Selectively Target Cancer Cells with p53 Mutations: Cytotoxicity of p53ts Cells at the Permissive Temperature | H1299-p53A138V at 32C, ATP luminescence viability, 24 h | Potency, µM (titrated, usually from 46.1 µM), inactives show at the top dose activity change, negative = cytotoxicity, hits mostly cytotoxic | actives 0.93% (n = 130,000);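 note: 0% = DMSO and -100% = full killing by reference compound; nearly all actives have a fitted effect of over 55% in size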
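Viability by ATPlite luminescence after 24 h compound treatment (up to 46 uM) at the permissive 32C. Cells are H1299 carrying p53 A138V. Scale runs from DMSO basal to 100 uM tamoxifen as full kill; AC50 from Hill fits.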
An asterisk follows results filed as active; u = inconclusive; x = no result given; [ ] = dose if it differs, or a comment. Only some compounds are listed: those with a hit (about 1.8% of all), similar ones and a draw of the others. Unless noted, calls come from the whole dose curve; as a rule, active = well fitted curve in the direction sought with a large enough effect; inconclusive = small, poorly fitted or top-dose-only effect, or another doubt; inactive = no such curve, though single readings can be large; an effect the other way counts as inactive or inconclusive. Potency is the fitted concentration of half-maximal effect.

SMILES	Peg3 imprint	p53ts 39C tox	IkB signaling	p53ts 32C kill
O=C(CN1C(=O)C2(OCCCO2)c2ccccc21)NCc1ccccc1	-7%	10%	0%	-6%
CCN1CCN(CCCNC(=O)c2cc3c(s2)-c2c(C)cccc2OC3)CC1	-9%[10.9 µM]	25µM*	u	u
CCN(CC)CCCC(C)Nc1c2ccc(Cl)cc2nc2ccc(OC)cc12 (configuration not stated)	-38%	10µM*	x	5µM*
Cc1cc(C)cc(Nc2cc(C(=O)NCCCN(Cc3ccccc3)C(C)C)c3ccccc3n2)c1	-12%[10.9 µM]	16µM*	u	-16%
COc1ccccc1CC(=O)NCc1ccc2c(c1)OCO2	-10%	-12%	8%	3%
CC(C)(C)NS(=O)(=O)c1ccc2nc(NC(=O)c3cccnc3)sc2c1	6%[10.9 µM]	-5%	u	20%
Cc1cccc2c1-c1sc(C(=O)NCCCN3CCN(c4cccc(Cl)c4)CC3)cc1CO2	-31%[10.9 µM]	13µM*	2%	-3%
COC(=O)C1=C(NC(=O)c2cccc(OC)c2)CCS1	-26%	-12%	2%	-6%
C[N+](C)(C)CCC(=O)c1cccc2ccccc12	-29%	16µM*	u	13µM*
O=C(CSc1nc2ccccc2n1Cc1ccccc1)NCc1ccccc1	-12%[10.9 µM]	-14%	1%	-4%
Cc1cc(OCCCn2c(CCNC(=O)C3CCCCC3)nc3ccccc32)ccc1Cl	-14%[10.9 µM]	13µM*	u	u
Cc1ccc(C(=O)/C=C/c2cn(CC(O)CN3CCCCCC3)c3ccccc23)cc1 (configuration not stated)	u	13µM*	u	u
COc1ccc(S(=O)(=O)N(C)CC(=O)O)c2ccccc12	-14%	5%	-3%	12%
COc1ccc(-c2nnc(SC(C)C(=O)Nc3ccc4c(c3)OCCO4)o2)cc1 (configuration not stated)	-16%	13µM*	1%	16µM*
Cc1cccc(NC(=O)c2cc3c(n(-c4ccccc4)c2=O)CCCC3=O)n1	3%	10%	-1%	8%
O=S(=O)(NCc1ccc(F)cc1)c1ccc2[nH]c3c(c2c1)CCCC3	x	x	x	9%
CCOC(=O)c1cccc(NC(=O)c2ccc3c(Cl)c4c(nc3c2)CCC4)c1	15%[10.9 µM]	0.79µM*	18%	u
Cc1nn(-c2ccccc2Cl)c(Cl)c1/C=N/Nc1cccc(C(=O)O)c1	x	11µM*	x	11µM*
CCN1CCN(c2ncnc3c2cnn3-c2ccc(C)cc2)CC1	-12%[10.9 µM]	u	-1%	-17%
O=C(Nc1ccc2c(c1)OCCO2)c1cncc(Br)c1	-63%	10µM*	13%	10µM*
CCC(Oc1ccccc1)C(=O)Nc1cccc(OCc2cc(=O)n3cccc(C)c3n2)c1 (configuration not stated)	-7%[10.9 µM]	1%	u	16%
Cc1ccc2nc(/C(C#N)=C/c3ccc(-c4cccc(Cl)c4)o3)[nH]c2c1	-7%[10.9 µM]	4µM*	u	u
Oc1ccccc1-c1nnc(-c2ccc(C(F)(F)F)cc2)o1	-24%	-20%	-2%	-10%
CC(=NCc1ccco1)c1c(C)[nH]n(-c2nc3ccccc3s2)c1=O	-93%	7.9µM*	u	u
O=C(NCCc1ccccc1Cl)c1ccc(Cn2c(=O)c3cccn3c3cccnc32)cc1	u	u	5%	10µM*
SMILES	Peg3 imprint	p53ts 39C tox	IkB signaling	p53ts 32C kill
Cc1ccc2nc(-c3ccc(N)cc3)sc2c1S(=O)(=O)O	-89%	16µM*	2%	-8%[1.84 µM]
CCC(Sc1nnc2c(n1)[nH]c1ccccc12)C(=O)Nc1nnc(C(C)C)s1 (configuration not stated)	23%[10.9 µM]	10µM*	8%	u
O=C(NC1CCCCC1)N(Cc1ccccc1)Cc1ccco1	-14%	0%	1%	9%
C#CCn1c(=NC(=O)c2ccc3c(c2)OCCO3)sc2cc(OC)c(OC)cc21	2%[10.9 µM]	-9%	u	-4%
CCCCC(CC)CO (configuration not stated)	8%	0%	-1%	-4%[1.84 µM]
O=C(CSc1ncn[nH]1)NC1CC2CCC1C2 (configuration not stated)	-12%	15%	2%	7%

Source: PubChem (National Center for Advancing Translational Sciences (NCATS))
